Compound activity (PubChem BioAssay)
Rows were chosen to be rich in hits. Some 2% of all compounds tested hit in one or more screens of this group.
PfHsp40 rescue – restores yeast growth despite PfHsp40 toxicity; S. cerevisiae expressing PfHsp40, growth rescue, ATP luminescence; growth rescue, % at 12.5 µM; 340,000 compounds, 0.68% hits; AID 504582; in the data active means growth rescue above about 28%, passing the limit was not always enough;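 further: yeast W303a lacking pdr1 and pdr3 grown in galactose medium; growth measured after three days at 30 °C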
BJeLR viability – kills HRASV12-expressing BJeLR cells; BJeLR (HRASV12) viability, CellTiter-Glo ATP luminescence, 48 h; inhibition, % (no concentration beside the values); AID 1554; 300,000 compounds, 0.17% hits; in the data active means inhibition above about 50%
Yp Topo-I inh – inhibitors of Yersinia pestis topoisomerase I | Y. pestis Topo-I cleavage product accumulation, plate reader | activity, % at 10 µM | 360,000 compounds, 0.064% hits; in the data active means activity above about 50%, passing the limit was not always enough
PrPC surface inh – cell surface PrPC inhibition, primary TR-FRET screen. P04156. TR-FRET read-out. inhibition, % at 13.8 µM. 370,000 compounds, 0.43% hits. AID 720596; in the data active means inhibition above about 24%; further: 0% = median of the test wells and 100% = reference compound wells
PrP UTR inh – inhibition of PrP 5' UTR reporter expression; cell-based PrP 5' UTR mRNA reporter, plate reader; inhibition, % (test concentration not listed); 340,000 compounds, 0.35% hits; AID 488862; in the data active means inhibition above about 52%; further: 0 = median of the neutral control wells
CCHF vOTU inh-1 – blocks the CCHF virus ovarian tumor domain protease; CCHFV vOTU protease, Pep-AMC fluorescence; inhibition, % at 11.5 µM; 370,000 compounds, 0.55% hits; AID 651958; further: 0% = vehicle wells with enzyme and 100% = no enzyme wells
CCHF vOTU inh-2 – CCHFV vOTU protease inhibition, confirmation; shares compounds with CCHF vOTU inh-1; Recombinant CCHFV vOTU, Pep-AMC fluorescence; inhibition, % at 11.5 µM; 1,900 compounds, 17% hits
Numbers without * were called inactive; nt = no result shown. Unless noted, no stated cut-off is given here; in the data, active means inhibition above about 30%; inactive means the rest.

SMILES	PfHsp40 rescue	BJeLR viability	Yp Topo-I inh	PrPC surface inh	PrP UTR inh	CCHF vOTU inh-1	CCHF vOTU inh-2
O=C(C1CCN(c2ncnc3c2sc2cccc(F)c23)CC1)N1CCN(Cc2ccccc2)CC1	nt	nt	nt	11.6	nt	0.9	nt
CCCN(C(=O)Cc1nc(N)n[nH]1)C1(C(=O)Nc2c(C)cccc2C)CCCCC1	0.5	6.7	0.0	-2.0	-8.6	38.5*	-23.8
O=C(Nc1ccn(CCCNCc2ccccc2)c(=O)n1)OCc1ccccc1	-0.2	nt	27.4	2.1	-7.8	7.2	nt
Cc1ccc(C)c(S(=O)(=O)Nc2ccc(O)c3ccccc23)c1	-0.4	-9.4	-9.2	-14.9	-19.9	62.3*	-8.0
CN(c1ccccc1)c1ccc(/C=C(\CCC(=O)O)c2nc3ccccc3s2)cc1[N+](=O)[O-]	-0.5	-13.0	5.4	-8.6	-9.2	35.5*	28.6
CCCC/C=C1/[C@H](c2ccccc2)N(C)C2=N[C@H](c3ccccc3)CC(=O)N21	nt	nt	nt	2.5	nt	nt	nt
CCc1ccc2c(CN3CCN(S(=O)(=O)c4cccs4)CC3)cc(=O)oc2c1	4.4	6.3	-0.4	5.0	-2.5	34.9*	-6.4
S=C(Nc1ccc(I)cc1)OC1CCC12CCC(c1ccccc1)CC2 (stereo not given)	nt	nt	nt	2.7	nt	3.8	nt
CCOc1ccc(C(=O)CSc2nnc(SCc3ccc(Cl)cc3)s2)cc1	nt	nt	nt	-6.4	nt	-0.7	nt
COc1ccc2c(c1)CN1CN(CC(C)C)S(=O)(=O)CC21 (stereo not given)	nt	nt	nt	4.4	nt	-10.4	nt
O=C1SCCN1N=Cc1ccc([N+](=O)[O-])o1	2.2	nt	-1.9	-52.0	-18.4	32.3*	-0.9
O=C(Nc1nc2ncccn2c1-c1ccc(F)cc1)c1ccc(F)cc1	nt	nt	nt	3.0	nt	-12.0	nt
Fc1ccc(CC2CCN(c3ncnc4sccc34)CC2)cc1	nt	nt	nt	20.8	nt	nt	nt
CCCC[C@H]1C2CC(OC(=O)NCc3ccc(Cl)cc3)C(C2)[C@H]2CCCCN21 (stereo not given in full)	nt	nt	nt	2.8	nt	1.5	nt
COc1cc(C(=O)Nc2cc3c4c(c2)CC(=O)N4CCC3)cc(OC)c1OC	2.2	11.1	-7.4	-6.4	-34.5	33.8*	-9.5
CC(NS(=O)(=O)c1c(N)n(C)c(=O)n(C)c1=O)c1ccccc1 (stereo not given)	-0.6	-28.0	-7.1	-6.5	-11.9	30.4*	-15.4
Nc1[nH]c(=O)ncc1-c1ccc([N+](=O)[O-])cc1	nt	nt	nt	3.5	nt	3.3	nt
CCOC(=O)c1ccc(N2C(=O)c3n[nH]c(-c4ccco4)c3C2c2cccc([N+](=O)[O-])c2)cc1 (stereo not given)	6.6	-1.5	-1.0	7.4	-25.1	35.7*	-0.6
CCCCCCCCN1C(=O)[C@H](CC(=O)N2CCN(C(=O)OCC)CC2)C[C@@]2(C(=O)OC)CC(C)(C)CC=C12	nt	nt	nt	1.0	nt	31.5*	21.5
Cc1nc2ncccn2c1-c1csc(Nc2ccc(O)cc2)n1	0.1	12.8	-12.6	-15.8	-4.5	-7.1	nt
CC1=NN(c2nc(-c3ccc(Cl)cc3)cs2)C(=O)C1	2.8	5.6	-13.5	11.1	-17.0	0.8	nt
C#CCNC(=O)C[C@@H]1C[C@@]2(C(=O)OC)CC(C)(C)CC=C2N(CCCCCCCC)C1=O	nt	nt	nt	5.7	nt	31.0*	8.4
CCOC(=O)c1cc2c(ccn2C)n1CC(=O)N(Cc1ccccc1)c1ccccc1	1.3	0.1	-1.3	-3.7	5.6	55.3*	3.2
O=S(=O)(Nc1ccc(O)c2ncccc12)c1ccccc1F	nt	nt	0.5	-18.6	nt	62.0*	19.1
C/C(=N\NC(=S)NCCc1ccccc1)c1ccc(Cl)cc1	0.2	-2.8	39.6	2.0	-21.9	12.5	nt
SMILES	PfHsp40 rescue	BJeLR viability	Yp Topo-I inh	PrPC surface inh	PrP UTR inh	CCHF vOTU inh-1	CCHF vOTU inh-2
COc1ccc2ccccc2c1C1CC(=O)N2CN(C3CCCCC3)CSC2=C1C#N (stereo not given)	0.4	1.2	0.8	-9.5	-17.9	46.9*	35.1*
COc1cccc(-c2cc(C(F)(F)F)nc(-n3cc(C)cn3)n2)c1	-0.5	0.5	21.7	-3.0	-4.1	35.4*	-9.1
O=C(CSc1nnc(-c2cccnc2)n1-c1ccc(Cl)cc1)c1ccc2ccccc2c1	nt	nt	nt	10.2	nt	5.4	nt
O=C1NCCCC2c3cc(O)c4ccccc4c3OC12N1CCCCC1 (stereo not given)	nt	nt	nt	-18.4	nt	92.4*	16.4
COCCCN1C(=O)C(CC(=O)NCCN2CCOCC2)CC(C(=O)N2CCOCC2)=C1C (stereo not given)	nt	nt	nt	-9.6	nt	39.4*	-18.2
CC(=O)N(/N=C1\Sc2ccccc2C1=O)c1cccc(C)c1	0.8	9.3	7.6	3.4	-90.8	36.4*	37.0*
O=C(/C=C/c1ccccc1)Nc1cc(NC(=O)/C=C/c2ccccc2)cc(C(=O)O)c1	2.4	3.2	-8.4	-2.4	-13.6	35.6*	8.4
O=C(O)CC(NC(=O)C1c2ccccc2Oc2ccccc21)c1ccc(OC2CCCC2)cc1 (stereo not given)	0.2	7.1	18.5	13.7	-1.0	32.9*	0.5
COc1ccc2c(c1)[nH]c1c(N3CCSCC3)ncnc12	0.4	15.0	-7.8	7.7	-7.9	12.8	nt
CCOC(=O)[C@@]12CN(C(=O)OC(C)(C)C)CC=C1N(Cc1ccc(OC)cc1)C(=O)[C@H]2CC(=O)NCc1cccc(C(F)(F)F)c1	nt	nt	nt	-5.0	nt	25.6	nt
COCCCNC(=O)C[C@H]1C[C@@]2(C(=O)OC)C(=C[C@H](C3CCCC3)O[C@@H]2C)N(Cc2ccco2)C1=O	nt	nt	nt	0.6	nt	-5.9	nt
CN(C)CCCNc1c2c(nc3ccccc13)CCC2	0.4	9.7	-2.5	-13.8	-8.2	-10.4	nt
OC(c1ccccc1)(c1ccccc1)C1CCN(CCCOc2cccc(Cl)c2)CC1	nt	nt	nt	-19.1	nt	37.5*	-0.9
COc1ccc(CNC(=O)CSc2nc(-c3ccccc3)cc(-c3cccs3)c2C#N)cc1	1.6	-3.5	-3.1	-6.4	-45.4	6.1	nt
Cc1cc(N2CCC(C)CC2)nc2ccccc12	nt	nt	nt	1.4	nt	nt	nt
CNS(=O)(=O)/C=C/c1ccccc1	-0.1	-0.1	-3.1	-6.7	-20.4	-1.1	nt
CC1(C)OC(=O)C(=NNc2ccccc2[N+](=O)[O-])C(=O)O1	-1.3	4.6	-9.0	-14.0	-12.5	30.2*	-1.6
CCOC(=O)c1c(C)oc2c1c(C=NCc1ccccn1)c(O)c1ccccc12	-0.7	nt	-1.7	-21.4	-17.2	63.1*	23.7
COCCCNc1c2c3c(cccc3[nH]c1=O)C(=O)c1ccccc1-2	-0.5	nt	5.2	-33.0	3.4	32.4*	0.9
COc1ccc2c(c1)NP(=S)(c1ccccc1)N2C (stereo not given)	-0.8	nt	0.4	-14.6	-11.2	38.4*	-18.1
O=C(c1cc2ccccc2o1)N1CCN(S(=O)(=O)/C=C/c2ccccc2)CC1	3.2	0.4	36.9	-0.2	-20.0	6.5	nt
CCCCCCCNC(=O)C1(CC2CC(c3cccc(Br)c3)=NO2)CCN(C(=O)OC(C)(C)C)CC1 (stereo not given)	-0.8	-0.5	3.4	6.3	-1.2	10.9	nt
COc1ccc(Cc2c(C)nc(N)nc2Cl)cc1	-1.2	-5.5	2.3	0.9	-9.7	-4.0	nt
CCCCCCCCN1C(=O)[C@@H](CC(=O)N2CCN(C(=O)c3ccco3)CC2)C[C@@]2(C(=O)OC)C1=C[C@H](C(C)C)O[C@@H]2C1CC1	nt	nt	nt	2.7	nt	32.1*	26.0
